# SKKanGAS inh = blocks kanamycin growth of S. pyogenes SKKanGAS strain. 300,000 tested, 1.3% active. BacTiter-Glo, 6 h. inhibition, % at 7.5 µM;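 active = mean replicate score, as percent of positive control median, at least 50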;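 also: strain carries kanamycin resistance gene driven by streptokinase promoter and grows in 40 µg/ml kanamycin; loss of luminescence reflects streptokinase promoter inhibition or plain growth inhibition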
# PfHsp90 set2 = inhibits growth of yeast expressing Plasmodium falciparum Hsp90; 310,000 tested, 0.32% active; S. cerevisiae expressing PfHsp90, BacTiter-Glo ATP, 48 h; yeast lacking PDR1 and PDR3 efflux regulators; inhibition, % at 9.4 µM; AID 504621;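 active = every replicate shows inhibition above about 80%, whatever the replicate mean, limit read from the data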
# tim23-1 inh = growth inhibitors of tim23-1 mutant yeast | 330,000 tested, 1.3% active | inhibition, % at 20 µM | AID 463212 | S. cerevisiae tim23-1 growth, BacTiter-Glo luminescence, 24 h;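 active = growth inhibition of the mutant yeast at or above 50%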;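 also: temperature-sensitive mutant grown at 25 °C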
# TIM10 inh = inhibits growth of TIM10 yeast strain. inhibition, % at 10 µM. S. cerevisiae TIM10 strain growth, BacTiter-Glo luminescence, 24 h. 330,000 tested, 1.4% active;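 active = inhibition of 40% or more at the single tested concentration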;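 also: wild-type TIM10 isogenic control strain grown at permissive 25 °C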
# NALP3 yeast inh = NALP3 inhibition in yeast | 330,000 tested, 0.39% active | inhibition, % at 10 µM | Yeast reconstituted NLRP3/ASC/caspase-1, beta-gal luminescence, 24 h;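 active = inhibition of 50% or more; inactive = inhibition below 50%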
# tim10-1 inh = tim10-1 yeast growth inhibition; inhibition, % at 20 µM; 330,000 tested, 2.2% active; AID 463190; S. cerevisiae tim10-1 ts strain growth, BacTiter-Glo, 24 h;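 active = inhibition of at least 40%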;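 also: mutant grown at 25 °C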
# TIM10 conf = confirmation of TIM10 yeast growth inhibitors; AID 463215; inhibition, % at 10 µM; shares compounds with TIM10 inh; 4,600 tested, 63% active; S. cerevisiae tim10 strain growth, BacTiter-Glo luminescence, 24 h;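 active = inhibition of yeast growth at or above a set limit in either of two replicates at 10 µM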; also: this counterscreen used the strain with wild-type TIM10
# Hits are given with their value; n = inactive; x = not tested or not shown. A selection: hits, their analogues and other compounds. The true share with any hit is near 4.5%.
SMILES,SKKanGAS inh,PfHsp90 set2,tim23-1 inh,TIM10 inh,NALP3 yeast inh,tim10-1 inh,TIM10 conf
CSc1ccccc1C(=O)Nc1cccc(C)c1,n,x,n,44,n,n,n
S=c1nc(-c2sccc2OCc2ccc(Cl)cc2Cl)[nH][nH]1,n,n,n,41,n,n,29
O=C(c1cccc([N+](=O)[O-])c1)c1ccc2c(c1)OCCOCCOCCOCCO2,n,x,n,n,n,n,x
O=C(c1ccccc1)N1CCCC(c2ccc(Cl)cc2)=N1,n,x,n,n,n,n,x
CCCC(c1nnnn1CS(=O)(=O)c1ccc(C)cc1)N1CCC(C(N)=O)CC1 (configuration not stated),n,n,n,n,n,n,x
O=C(CN1CCN(S(=O)(=O)c2ccccc2F)CC1)Nc1ccccc1C(=O)c1ccccc1,n,n,n,n,n,n,x
COc1ccccc1CNc1ccc(N2CCCCC2)cc1,n,n,n,54,n,n,n
CC(C)CC1NC(=O)c2ccccc2-n2c1nc1ccccc1c2=O (configuration not stated),x,x,n,n,n,n,x
Cc1ccc(-n2nnnc2SCC(=O)c2cc(C)n(-c3cc(C)on3)c2C)cc1,n,n,n,43,n,n,n
O=C(CCS(=O)(=O)c1ccccc1)N(CCCN1CCOCC1)c1nc2ccc(F)cc2s1,n,n,n,56,n,n,65
COc1ccc(Nc2ccc3c(c2)=NC2(CCCCC2)[N+]=3[O-])cc1,n,x,n,47,n,n,n
Cc1ccc(S(=O)(=O)/N=C2\C=C(NS(=O)(=O)c3ccccc3)C(=O)c3ccccc32)cc1,x,n,x,x,x,x,x
Cc1cc(Nc2cccc(Cl)c2)nc(-c2ccccc2O)n1,n,n,n,42,n,n,41
CCOC(=O)c1c(C)[nH]c(C(=O)OCC(=O)N(C)c2c(N)n(Cc3ccccc3)c(=O)[nH]c2=O)c1C,x,n,n,n,n,n,x
O=C(Nc1ccc(S(=O)(=O)N2CCc3ccccc32)cc1)c1ccc2c(c1)OCO2,n,n,n,44,n,n,47
CCNc1c(NC(=O)c2cccs2)c(=O)oc2ccccc12,n,n,n,n,n,n,x
Oc1ccccc1-c1n[nH]c(=S)n1Cc1ccccc1,n,n,n,n,n,n,x
C=CCc1c(C)nc(-c2ccccc2)nc1Nc1ccc(O)cc1,n,n,n,40,n,n,n
Nc1c(C(=O)O)sc2nc3c(cc12)CCCC3,n,x,n,n,n,n,x
Cc1cccc(NC(=O)c2nc[nH]c2C(=O)N2CCN(c3ccccc3)CC2)c1,x,n,n,n,n,n,x
CC1CCCC(C)N1C(=O)CN1c2cccc3cccc(c23)S1(=O)=O (configuration not stated),x,n,n,n,n,n,x
COc1cccc(-c2cc(C(=O)N3CCN(C(=O)c4ccco4)CC3)on2)c1,n,n,n,47,n,n,n
CCO/N=C(/c1nonc1N)N1CCN(c2ccc([N+](=O)[O-])cc2)CC1,n,n,n,n,n,n,x
S=c1[nH]nc(-c2cc3ccccc3o2)n1Cc1ccccc1,n,n,n,52,n,n,48
CCn1c(CNC(=O)c2ccc(Cl)cc2)nnc1SCC(=O)NC1=NCCS1,n,n,n,n,n,n,x
SMILES,SKKanGAS inh,PfHsp90 set2,tim23-1 inh,TIM10 inh,NALP3 yeast inh,tim10-1 inh,TIM10 conf
O=C(NC1=NCCS1)c1csc2ccccc12,n,n,n,44,n,n,n
O=C(CSc1ccc(-c2ccccc2)nn1)c1cccs1,n,n,n,41,n,n,n
CCOC(=O)C1=C(C)NC(=S)NC1c1ccc(-c2ccc(Cl)cc2)o1 (configuration not stated),n,n,n,44.4,n,n,33.2
N#C/C(=C\c1ccc(O)cc1)C(=O)NCc1ccccc1,n,n,n,n,n,n,x
Cn1c2ccc(Br)cc2c2nnc(SCC(=O)O)nc21,n,n,n,60,n,n,75
COC(=O)CSC1=C(C#N)C(c2ccccc2F)CC(=O)N1 (configuration not stated),n,n,n,n,n,n,x
CC1CN(CC(O)COC(c2ccc(Cl)cc2)c2ccc(Cl)cc2)CC(C)O1 (configuration not stated),n,n,n,46,n,n,40
Cc1c(C(=O)NCc2ccc(F)cc2)c(-c2ccccc2)nn1-c1ccccc1,n,n,n,43,n,n,37
Cc1c([N+](=O)[O-])cc(C(=O)Oc2ccc(Br)cc2C(=S)N2CCCCC2)cc1[N+](=O)[O-],n,n,n,44,n,n,32
COCCOC(=O)C1=C(C)NC(=O)NC1c1cccc2ccccc12 (configuration not stated),n,n,n,51,n,n,n
CCOC(=O)c1cc2cc3ccccc3cc2[nH]1,x,n,n,43,n,n,n
COc1cccc(NC(=O)Nc2ccc3c(c2)OCO3)c1,n,n,n,n,n,n,x
Cc1c(Cl)ccc2sc(NC(=O)C3CC3)nc12,n,n,n,44,n,n,38
CCCc1ccc2oc(C(=O)N3CCN(CC(=O)NC(C)C)CC3)c(C)c2c1,n,n,n,n,n,n,x
Cc1ccc(O)c(-c2cc(-c3ccccc3F)[nH]n2)c1,n,n,n,48.1,n,n,43.0
O=C(NCc1cccnc1)c1ccccc1NS(=O)(=O)c1ccc(Br)cc1,x,n,n,n,n,n,x
CCn1c(-c2cc(-c3ccccc3)sc2N)n[nH]c1=S,n,n,n,45,n,n,43
COCC(C)NC(=O)CSc1nc2cc(S(=O)(=O)N3CCCCC3)ccc2o1 (configuration not stated),x,n,n,n,n,n,x
O=C1NC(=Nc2ccccc2Cl)S/C1=C\c1cccc([N+](=O)[O-])c1O,n,n,n,n,n,n,x
O=C(OCc1nnc(-c2ccc([N+](=O)[O-])cc2)o1)C1CCN(C(=O)c2ccc(F)cc2)CC1,x,n,n,n,n,n,x
Cc1nn(-c2ccccc2)c(C)c1C(=O)OCC(=O)Nc1cccc(S(N)(=O)=O)c1,x,n,n,n,n,n,x
CC1Cc2ccccc2N1C(=O)C1CCCN(S(=O)(=O)c2cccc3nsnc23)C1 (configuration not stated),n,n,n,44,n,n,n
Cc1ccsc1/C=N\NC(=O)c1ccc2c(c1)OCO2,n,x,n,43,n,n,n
CCN(CC(=O)Nc1ccc2c(c1)OCCO2)C(=O)c1ccc(CS(C)(=O)=O)cc1,x,n,n,n,n,n,x
COc1ccc(C(=O)Nc2ccc3c(c2)nc2n3CCSC2)cc1,n,x,n,51,n,n,42
Cc1cc(C)c(C(=O)COC(=O)c2nn(C)c(=O)c3ccccc23)cc1C,x,n,n,n,n,n,x
Cc1ccc(NC(=O)c2ccc3c(c2)OCO3)cc1Cl,n,n,n,42,n,n,34
COc1ccc(CNC(=O)COC(=O)c2ccc(C)c(S(=O)(=O)N3CCOCC3)c2)cc1,x,n,n,n,n,n,x
CC(=O)N/N=C/c1ccccc1OCCOc1cccc(C)c1,n,n,n,47,n,n,34

# Screening data: PubChem BioAssay, several laboratories
